Test results from PubChem BioAssay AID652016 (National Center for Advancing Translational Sciences (NCATS), 2013).
Records with an inconclusive call do not appear. Where a call stands in place of a potency, no number is given. Activity calls are given as the source filed them. Calls follow the shape of the dose curve; as a rule, active = well fitted inhibition curve with a large enough effect; inconclusive = small, poorly fitted or top-dose-only effect; inactive = flat fitted curve, though single readings scatter.

target: Luciferin 4-monooxygenase (Photinus pyralis) (UniProt P08659); assay: qHTS Assay for Inhibitors of Firefly Luciferase from the GSK Published Protein Kinase Inhibitor Set; conditions: purified firefly luciferase, luminescence inhibition; series mostly up to 57.5 µM
Outline: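 Enzyme-level luminescence assay: compounds titrated (about 60uM down to 300pM) into substrate buffer (10uM ATP, 10uM D-luciferin, pH 7.5 Tris acetate with Mg, Tween-20, BSA), then 10nM firefly luciferase added; read after ~5 min.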
Potency is read from the fitted curve at half-maximal effect.

Luciferin 4-monooxygenase (Photinus pyralis), sequence (P08659 whole entry, looked up): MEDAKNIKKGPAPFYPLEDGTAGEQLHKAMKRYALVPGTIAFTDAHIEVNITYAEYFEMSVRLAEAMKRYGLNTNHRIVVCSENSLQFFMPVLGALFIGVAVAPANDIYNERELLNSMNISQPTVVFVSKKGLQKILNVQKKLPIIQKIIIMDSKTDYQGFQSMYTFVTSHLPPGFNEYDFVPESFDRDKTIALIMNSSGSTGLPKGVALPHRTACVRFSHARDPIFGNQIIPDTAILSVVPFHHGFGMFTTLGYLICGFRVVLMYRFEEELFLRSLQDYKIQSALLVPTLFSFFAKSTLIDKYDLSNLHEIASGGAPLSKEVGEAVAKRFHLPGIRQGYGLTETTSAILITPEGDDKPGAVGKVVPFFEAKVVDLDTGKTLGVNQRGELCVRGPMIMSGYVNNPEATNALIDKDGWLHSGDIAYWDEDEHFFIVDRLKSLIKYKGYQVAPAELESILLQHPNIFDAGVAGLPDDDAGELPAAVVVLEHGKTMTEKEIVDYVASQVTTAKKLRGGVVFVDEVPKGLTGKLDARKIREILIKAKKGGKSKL

Compound	Potency
c1ccc(Oc2ccc(Nc3ncc(-c4ccccc4)o3)cc2)cc1	inactive
COC(=O)c1ccc2c(c1)/C(=C/c1cc(Br)c(O)c(Br)c1)C(=O)N2	20.6 µM (active)
Cc1ccc(C(=O)NC(C)C)cc1-c1ccc(C(=O)NCC2CC2)cc1	inactive
CCCNc1cccc(-n2ncc3c(NN=Cc4ccncc4)ncnc32)c1	inactive
COc1cc2ncn(-c3cc(OCCc4ccccc4)c(C(N)=O)s3)c2cc1OC	inactive
CCN(CC)S(=O)(=O)c1ccc(OC)c(Nc2ncc(-c3ccccc3)o2)c1	inactive
O=C(Nc1ccc(Oc2ccc3nc(NC(=O)c4ccccc4)[nH]c3c2)cc1)Nc1cc(C(F)(F)F)ccc1F	inactive
COc1cccc(-n2ncc3c(NN=Cc4ccc(C)cc4)ncnc32)c1	inactive
NS(=O)(=O)c1ccc(N=Cc2c(O)[nH]c3ccc4ncsc4c23)cc1	inactive
O=C1Nc2ccc(C(=O)c3ccco3)cc2/C1=C/c1cc(Cl)c(O)c(Cl)c1	18.3 µM (active)
Fc1ccc(-c2ncn(CCCN3CCOCC3)c2-c2ccncc2)cc1	inactive
CC(C)c1ccc(-c2cc(-c3cn[nH]c3-c3ccccn3)ccn2)cc1	inactive
CN1CCC(C(=O)Nc2n[nH]c3nc(-c4ccc(O)cc4)c(Br)cc23)CC1	inactive
NC(=O)c1cccc(Nc2nccc(Nc3cccc(F)c3)n2)c1	0.73 µM (active)
COc1cccc(Nc2nccc(-c3cnn4ncccc34)n2)c1	inactive
CN1CCN(Cc2ccc(-c3cc4ncnc(Nc5ccc(OCc6cccc(F)c6)c(Cl)c5)c4s3)o2)CC1	inactive
CNC(=O)c1cncc(C=Cc2c(Cl)cccc2Cl)c1	16.3 µM (active)

Compound	Potency
FC(F)(F)c1ccc(-c2nn3ncccc3c2-c2ccnc(Nc3ccc4c(c3)OCCO4)n2)cc1	inactive
COc1ccc(-c2nn3ncccc3c2-c2ccnc(Nc3ccc(F)c(F)c3)n2)cc1	inactive
COc1cc(N2CCN(C(C)C)CC2)ccc1Nc1nc(Nc2ccc(F)cc2C(=O)NCC(O)CO)c2cc[nH]c2n1 (stereo not drawn)	inactive
CCn1c(-c2nonc2N)nc2c(C#CC(C)(C)O)nc(OCC(N)c3ccccc3)cc21 (stereo not drawn)	inactive
O=C1NC(=O)C(c2cccc(Cl)c2)=C1Nc1ccc(O)c(Cl)c1	inactive
c1ccc(Cc2nc3ccc(Nc4ncnc5ccccc45)cc3[nH]2)cc1	16.3 µM (active)
Cc1cc(O)cc(C)c1C=Cc1cncc(C(=O)OC(C)(C)C)c1	inactive
CCc1nn2ncccc2c1-c1ccnc(NC2CC2)n1	inactive
NS(=O)(=O)c1ccc(-c2cc3ccncc3cc2OCc2ccccc2)cc1	inactive
COc1cc2c(cc1Nc1nc(Nc3cccc(F)c3C(N)=O)c3cc[nH]c3n1)N(C(=O)CN1CCN(C(C)C)CC1)CC2	inactive
CS(=O)(=O)CCNCc1cc(-c2cc3c(Nc4ccc(OCc5cccc(F)c5)c(Cl)c4)ncnc3s2)cs1	inactive
CS(=O)(=O)CCNCc1nc(-c2ccc3ncnc(Nc4ccc(OCc5cccc(C(F)(F)F)c5)cc4)c3c2)cs1	inactive
COc1ccc(Nc2ncc(-c3ccccc3)o2)cc1OC	5.8 µM (active)
COC(=O)Nc1nc2ccc(Oc3ccc(NC(=O)Nc4cccc(Br)c4)cc3)cc2[nH]1	inactive
O=C1NC(=O)C(c2cccc(Cl)c2)=C1Nc1ccc(Cl)c(C(=O)O)c1	inactive
N#Cc1c(NC(=O)CN2CCOCC2)sc2c1CCCC2	inactive
